Screening results from PubChem BioAssay.
Sa helicase inh = inhibitors of S. aureus replicative helicase, primary screen, biochemical, fluorescence unwinding readout | purified S. aureus helicase, fluorescence unwinding assay | inhibition, % (concentration not given with the values) | hit rate 0.05% among 120,000 | AID 485395, 2010; in the data active = inhibition above about 25%, passing the limit was not always enough
Sa growth inh = S. aureus growth inhibition at 42 and 30 °C, primary screen, LtaS inhibitor project, RN4220, two temperatures | OD600, 20 h, 42 °C; active compounds read low | relative growth, % (concentration not given with the values) | hit rate 0.53% among 170,000;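 active = relative growth at most 50% at the other temperature and 20+ points below 30 °C, or under 10% at both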
Hits are given with their value; - = inactive; . = no result given. The full list was thinned out, with hits kept by preference.

SMILES	Sa helicase inh	Sa growth inh
Cc1n[nH]c(C)c1S(=O)(=O)N1CCCCC1	-	-
CS(=O)(=O)c1ccc([C@@H](O)[C@@H](CO)NC(=O)C(Cl)Cl)cc1	.	-
O=C(Oc1c(C(=O)c2ccccc2)sc2ccccc12)c1ccco1	-	1.7
N#C/C(=C\c1ccc(-c2cc(C(F)(F)F)ccc2Cl)o1)C(=O)O	-	-
O=C(NCCN1CCOCC1)Nc1c[nH]c2ccccc12	-	3.2
CN1CCN(c2ccc(Nc3ccnc4cc(Cl)ccc34)cc2Cl)CC1	-	-
CSc1cccc(NC(=S)NC(C)(C)C)c1	.	-
Cc1cccc(OCC(O)Cn2c(=N)n(C)c3ccccc32)c1 (configuration not stated)	-	-
Cc1c2cnn(CC(=O)NC3CCC(C)CC3)c(=O)c2c(C)n1Cc1ccc(F)cc1 (configuration not stated)	-	-
Cc1[nH]nc(-c2ccc(O)cc2O)c1Oc1ccc(C(C)C)cc1	-	29
CC(C)(C)c1ccc(Cn2c(=N)n(CC(O)c3ccco3)c3ccccc32)cc1 (configuration not stated)	-	-
COc1ccc(NCc2c(C#N)c(C)nn2-c2ccccc2)cc1	-	-
ICC1COC[N+]12CCOCC2 (configuration not stated)	-	.
COc1ccc(Cl)cc1NC(=O)/C=C/c1cccs1	-	-
CC[C@@H]1OC(=O)C[C@@H](O)[C@H](C)[C@@H](O[C@@H]2O[C@H](C)[C@@H](O)[C@H](N(C)C)[C@H]2O)[C@@H](CCN2C[C@H](C)C[C@H](C)C2)C[C@@H](C)C(=O)/C=C/C(C)=C\[C@@H]1CO[C@@H]1O[C@H](C)[C@@H](O)[C@@H](OC)[C@H]1OC	.	0.5
Oc1c(C(c2ccc(F)cc2)N2CCCCC2)ccc2cccnc12 (configuration not stated)	-	-
Cn1nnnc1SCC1=C(C(=O)O)N2C(=O)C(NC(=O)C(OC=O)c3ccccc3)C2SC1 (configuration not stated)	.	-0.7
S=c1nc(-c2cccs2)cn[nH]1	-	38.5
O=c1[nH]c(=O)n(C2C[C@H](O)[C@@H](CO)O2)cc1C(F)(F)F (some centres not stated)	.	-
Oc1cc2c(cc1C(Nc1ccccn1)c1ccc3c(c1)OCO3)OCO2 (configuration not stated)	-	0.6
Cc1cccc(Nc2nc3nonc3nc2Cl)c1	-	-0.4
CO[C@@]1(NC(=O)C(C(=O)O)c2ccc(O)cc2)C(=O)N2C(C(=O)O)=C(CSc3nnnn3C)CO[C@@H]21 (some centres not stated)	.	-
CO[C@H]1/C=C/O[C@@]2(C)Oc3c(C)c(O)c4c(O)c(c(C=NN5CCN(C)CC5)c(O)c4c3C2=O)NC(=O)/C(C)=C\C=C\C(C)[C@H](O)[C@@H](C)[C@@H](O)[C@@H](C)[C@@H](OC(C)=O)[C@@H]1C (some centres not stated)	.	1.3
Cc1cc(C)c2cccnc2c1O	-	3.0
S=c1[nH]c(-c2ccccc2)cs1	-	16
SMILES	Sa helicase inh	Sa growth inh
Cc1ccnc(SCC(=O)/C=C2\N(C)c3ccccc3C2(C)C)n1	-	-
CN(C)c1ccc(/C=C2\CCC(C3CCCC3)C2=O)cc1 (configuration not stated)	-	-
CCS(=O)(=O)c1ncc(Cl)c(C(=O)Nc2c(C(=O)Nc3cccc(C)c3)oc3ccccc23)n1	.	-
CN(CCO)Cc1ccc2c(c1)OCO2	-	-
COc1c(I)cc(Cl)c2cccnc12	.	-
NC(Cc1ccc(OC(F)(F)C(F)(F)F)cc1)C(=O)O (configuration not stated)	-	-
C[C@H]1COc2c(C3(N)CC3)c(F)cc3c(=O)c(C(=O)O)cn1c23	.	-0.9
COc1ccccc1C(CC(=O)N1CCCC1)c1ccc2c(c1)OCO2 (configuration not stated)	-	-
NS(=O)(=O)c1ccc(Oc2ccccc2)cc1	-	-
C[N+](C)(CCOc1ccccc1)Cc1ccccc1 (tested in a mixture with another compound)	-	-
CC(C)NC(=O)n1nccc1-c1cc(-c2ccccc2)no1	.	-
Cc1ccc(C(c2sc3ncnn3c2O)N2CCN(CCO)CC2)cc1 (configuration not stated)	-	-
O=C(NCc1nc(-c2ccccc2F)no1)C1CC1	-	-
CCC[C@@H]1C[C@@H](C(=O)N[C@@H]([C@H]2O[C@H](SC)[C@H](O)[C@@H](O)[C@H]2O)[C@@H](C)O)N(C)C1	.	0.0
CC(C)N(CCC#N)S(=O)(=O)c1ccccc1	-	-
CC1c2ccsc2CCN1C(=S)NC(=O)c1cccs1 (configuration not stated)	.	-0.4
Cc1oc2c(c1C(=O)NCCC(C)C)C(=O)c1ccccc1C2=O	-	-
Cc1cc(C)c2ccc(NN)nc2c1O	-	-
COc1ccc(-c2ccc(CNCCN3CCOCC3)o2)cc1Cl	-	-
COc1ccc2c(C)cc(N3CCC(C(N)=O)CC3)nc2c1	-	-
CCc1nnc(NC(=O)c2ccc(S(=O)(=O)N(C)c3ccccc3)cc2)o1	-	-
CCCCn1nnnc1COC(=O)c1c(-c2c(F)cccc2Cl)noc1C	-	-
O=C1c2ccccc2C(=O)c2c1oc1c3c(ccc21)OCN(CCCn1ccnc1)C3	-	5.8
C=CCN1C(=O)/C(=C\c2ccc(C(=O)O)cc2)S/C1=N\c1nnc(CC)s1	-	-
Cc1ccccc1NC(=O)/C=C\C(N)=O	-	-0.5
SMILES	Sa helicase inh	Sa growth inh
CCCC1CCC(c2ccc(C(N)=O)cc2)CC1 (configuration not stated)	-	-
COc1ccccc1-c1c(C)nn2c(NCCCN3CCCC3=O)cc(C)nc12	-	-
O=C1NC(=S)S/C1=C\C=C\c1ccccc1	-	6.9
S=C1NCN(Cc2ccccc2)CN1Cc1ccccc1	-	-
Cc1cc(=O)[nH]c(SCC(=O)Nc2ccc(N3CCCC3)cc2)c1C#N	-	-
c1ccc(-c2ccc3c(c2)c2c4n3CCN=C4CCC2)cc1	-	-0.2
O=C(NCCN1CCOCC1)Nc1c[nH]c2ccccc2c1=O	-	-
Cc1cc(=O)cc(C)n1-c1ccc(Cl)cc1Cl	-	-
O=S(=O)(c1cccc2ccccc12)N1CCCCC1	-	-
Cc1ccc(N)c(C(O)(C(F)(F)F)C(F)(F)F)c1	-	.
c1ccc(-c2ccc3c(c2)c2c4n3CCNC4CCC2)cc1 (configuration not stated)	-	0.3
N#Cc1cc(-c2ccc(Cl)cc2)no1	-	-
CCSc1ncc(Cl)c(C(=O)N(Cc2ccccc2)Cc2ccco2)n1	.	-
COc1ccccc1-c1cc2nc(C)c(CCC(=O)Nc3ccc4c(c3)OCCO4)c(C)n2n1	-	-
N#CCOC(=O)c1ccccc1Sc1ccccc1C#N	-	-
Cc1cc(=O)oc2cc(OCC(O)CNCc3cn4c(C)csc4n3)ccc12 (configuration not stated)	-	-
NC(=O)c1ccccc1NC(=O)Nc1ccccc1	-	-
CCS(=O)(=O)N1CCN(c2ccc(C)cc2)C(C)C1 (configuration not stated)	-	-
CCn1c(SCC(=O)C23CC4CC(CC(C4)C2)C3)nnc1-c1ccco1	-	-
CC(C)(C)CC(C)(C)c1ccc(OCCOCC[N+](C)(C)Cc2ccccc2)cc1	.	-0.3
CC(=O)Oc1ccc(C)cc1-n1nc2ccccc2n1	-	45.9
CC[C@H]1OC(=O)[C@H](C)[C@@H](O[C@H]2C[C@@](C)(OC)[C@@H](O)[C@H](C)O2)[C@H](C)[C@@H](O[C@@H]2O[C@H](C)C[C@H](N(C)C)[C@H]2O)C(C)(O)C[C@@H](C)CN(C)[C@H](C)[C@@H](O)[C@]1(C)O (some centres not stated)	.	-0.4
O=C1c2ccccc2C(=O)c2c1oc1c3c(ccc21)OCN(CCC1=CCCCC1)C3	-	7.0
C/C=C\C1=C(C(=O)O)N2C(=O)C(NC(=O)C(N)c3ccc(O)cc3)C2SC1 (configuration not stated)	.	1.2
CCNC(=O)C1CCN(C2=NS(=O)(=O)C(c3ccc(C)cc3)=C2CC)CC1	-	-
SMILES	Sa helicase inh	Sa growth inh
Cc1ccc(NC(=O)c2ccn(C(=O)Nc3cccc(Cl)c3)n2)cc1	-	45
O=C(c1ccco1)N1CCN(C(=O)c2sc3ccccc3c2Cl)CC1	.	-
O=C(CCn1c(=O)[nH]c2ccccc2c1=O)N1CCCCC1	-	-
Cc1cccc(/C=C2\SC(=O)N(C)C2=O)c1	-	-
O=c1[nH]cc(F)c(=O)[nH]1	.	-0.5
CC[n+]1c(C)sc2cc(SC)c(OC)cc21	-	1.8
